The text below walks through data of PubChem BioAssay (NCATS).

Structures are written as SMILES. Records with an inconclusive call do not appear. Active and inactive are the calls of the source. Calls follow the shape of the dose curve; as a rule, active = well fitted inhibition curve with a large enough effect; inconclusive = small, poorly fitted or top-dose-only effect; inactive = flat fitted curve, though single readings scatter.

The nature of the assay: Cytometry Cell-Based qHTS for Inhibitors of the mTORC1 Signaling Pathway in MEF cells (AID 2668).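 Also: Tsc2-/- p53-/- mouse embryonic fibroblasts stably re-expressing wild-type Tsc2; percent cells positive for phospho-rpS6 Ser235/236 relative to propidium iodide stain.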 The note with it: mTORC1 pathway readout; series mostly up to 38.3 µM. From the text: NIH Molecular Libraries Probe Production Centers Network [MLPCN]
NIH Chemical Genomics Center [NCGC]
Assay Submitter (PI): Blenis, John; Hoffman, Greg; Harvard University
NCGC Assay Overview: The mammalian target of rapamycin (mTOR) is an intracellular serine/threonine kinase Aberrant regulation of mTOR signaling plays a causative role in a number of human diseases, including cancer, benign tumors such as lymphangioleiomyomatosis (LAM) and Tuberous Sclerosis Complex (TSC), and metabolic diseases such as diabetes and obesity. This project aims to identify inhibitors of ribosomal protein S6 (rpS6) phosphorylation. The phosphorylation of rpS6 is a key event downstream of mTOR activation. The assay uses a phospho-specific antibody of phospho-rpS6 to detect inhibitors of mTOR activation. Mutations in the Tsc1 and Tsc2 genes are the underlying genetic lesions responsible for TSC, causing constitutive activation of the mTORC1 pathway and leading to profound effects on cell metabolism. Aberrant metabolism in cancer has recently received significant attention as a target to develop therapeutic agents in the treatment of cancer.1 As Tsc2-/- cells have lost the ability to respond to energy and growth factor deprivation, these cells are unable to properly down regulate cellular biosynthetic processes in response to metabolic stress, and are thus extremely sensitive to glucose deprivation-induced death.2 A central goal of this project is to explore the unique cell survival and metabolic properties of cells with Tsc1 or Tsc2 by screening for compounds that selectively target the Tsc2-/- MEFs by screening both Tsc2-/- and WT MEF cell lines. We hope to better understand these aspects of TSC physiology in order to exploit them for therapeutic benefit.
NCGC Acumen Assay Protocol:
For quantitative high throughput analysis of mTORC1 signaling, we developed a cell-based assay for immuno-fluorescence based detection of rpS6 phosphorylation on the Acumen Explorer that will be used a platform for the primary small molecule screen. Mouse embryonic fibroblasts (MEFs) are cultured in 1536-well plates using DMEM + 10% FBS. Twenty-four hrs after plating, test compounds (solubilized in DMSO) are delivered and incubated with the cells for 24 hrs at 37 degree Celsius. Following the incubation, media with compound is aspirated and the cells are fixed in 4% paraformaldehyde (PFA) containing PBS + 0.2% TX-100. Next, PFA is aspirated, cells are washed two times with PBS plus 0.2% TX-100 and the cells are blocked for 1 hr at room temperature (blocking buffer: LiCOR Blocking Buffer plus 0.2% TX-100). This is followed by aspiration and staining with Alexa-488 conjugated-phospho-rpS6 Ser235/236 antibody for 2 hours at room temperature (Cell Signaling Technology # 4803, 1:50 dilution in blocking buffer). Cells are washed two times with PBS plus 0.2% TX-100, and stained with 10 uM propidium iodide (PI) for 20-25 minutes for cell number measurement (1:500 dilution of Hoescht staining is also added for IN Cell imaging). The plates are scanned on the Acumen Explorer laser scanning instrument (TTP Labtech) using the 488nm laser for simultaneous excitation of the Alexa-488 and PI. The fluorescence emission from the Alexa-488 conjugated rpS6 phospho-235/236 antibody staining is selected using a […] band pass filter. Fluorescence emission from the PI stain is selected using a 575-640 nm band pass filter. The normalized phospho-S6 staining is calculated as the ratio of the integrated Alexa 488 intensity divided by the integrated PI intensity for the single concentration rapamycin control (7.5 nM) and DMSO columns. […] Inhibition of the pathway is defined based on the normalized phospho-S6 intensity in rapamycin treated cells. […]
Consider `CCC1(c2ccc(N)cc2)CCC(=O)NC1=O` (stereo not given), for which the call was inactive.

Turning to `Cc1ncsc1CCCl`, the call was inactive.

As to `C=C(C)[C@H]1CN[C@H](C(=O)O)[C@H]1CC(=O)O`, the result was inactive.

As to `O=P1(N(CCCl)CCCl)NCCCO1` (stereo not given), the compound was called inactive.

As for `NCCc1ccc(O)cc1`, the compound was called inactive.

Take `CC(NC(C)(C)C)C(=O)c1cccc(Cl)c1` (stereo not given): the outcome was inactive.

Consider `CC(C)N(CCC(C(N)=O)(c1ccccc1)c1ccccn1)C(C)C` (stereo not given), for which the outcome was inactive.

Consider `O=c1[nH]oc2c1CCNC2`, for which the call was inactive.

`CCCCC/C=C\C/C=C\C/C=C\C/C=C\CCCC(=O)NCC(=O)O`: the outcome was inactive.

In the case of `CC(C)c1cccc(C(C)C)c1O`, the compound was called inactive.

In the case of `CC(C)(C)NCC(O)c1ccccc1Cl` (stereo not given), the compound was called inactive.

For `O=C(CCCN1CCC2(CC1)C(=O)NCN2c1ccccc1)c1ccc(F)cc1`, the compound was classed as inactive.

With `O=C(O)CCCc1ccc(N(CCCl)CCCl)cc1`, the compound was called inactive.

On to `CN1C(=O)CCS(=O)(=O)C1c1ccc(Cl)cc1` (stereo not given), for which the call was inactive.

Regarding `COc1ccc2c(c1OC)C(=O)O[C@H]2[C@@H]1c2cc3c(cc2CCN1C)OCO3`, the outcome was inactive.
